From PubChem BioAssay
An excerpt weighted towards active compounds, which were near 13% of everything screened.
HCV inh = inhibitors of hepatitis C virus infection; Huh7.5.1 HCVcc-Cre infection, luciferase reporter, 44 h; Potency, µM (titrated, usually from 41.8 µM), without a hit: top-dose activity change, negative = inhibition, hits mostly inhibitors; hit rate 3.4% among 340,000; AID 651820; active means well fitted inhibition curve with a large enough effect; inconclusive means small, poorly fitted or top-dose-only effect, or another doubt; inactive means no such curve, though single readings can be large or run the other way; further: potency means the concentration at half of the fitted maximal effect; on the % scale 0 is the no-effect control and ±100 the full control effect
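Infectious HCVcc-Cre (~0.5 moi) was added to cells just after compound, with cells seeded 4 h earlier at 1,000 per well. Luciferase activity after 44 h culture reported infection; substrate was incubated 15 min at room temperature before reading.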
CHX counter = affects cycloheximide protein synthesis inhibition readout, counter-screen; cell reporter, cycloheximide protein synthesis inhibition counterscreen; max response, %; hit rate 12% among 300,000; in the data active means max response mostly above about 13%, no sharp cut-off; inactive means mostly below about 14%; further: read at 38.3 µM for the half of the compounds with a filed dose; 0% is about no effect
Marburg entry inh = blocks Marburg virus binding to or entry into cells. hit rate 1.8% among 300,000. Potency, µM (top dose mostly 37.8 µM), inactives show top-dose activity change, negative = inhibition, actives largely listed as inhibitors. Marburg virus pseudotyped entry inhibition, cell reporter; calls by dose curve; tested in HEK293 cells; further: potency means the concentration at half of the fitted maximal effect; on the % scale 0 is the no-effect control and ±100 the full control effect
Shiga toxin inh = blocks Shiga toxin action in Vero cells. Vero cells, Shiga toxin protein synthesis inhibition reporter. inhibition, % at 38.7 µM. hit rate 9.2% among 290,000. AID 2315; in the data active means inhibition mostly above about 28%, no sharp cut-off; inactive means mostly below about 43%; further: 0% is about no effect
LASV entry inh = Lassa virus entry inhibition. Lassa virus pseudotype entry inhibition, cell reporter. Potency, µM (highest dose often 37.9 µM), for inactives: at the highest dose activity change, negative = inhibition, usual class: inhibitors. hit rate 1.2% among 300,000; calls by dose curve; tested in HEK293 cells; further: potency means the concentration at half of the fitted maximal effect; on the % scale 0 is the no-effect control and ±100 the full control effect; nearly all actives have a fitted effect of over 50% in size
FMDV antiviral = antivirals against foot and mouth disease virus. FMDV antiviral cell-based qHTS. Potency, µM (doses to about 57.9 µM), for inactives: at the top dose activity change, negative = inhibition, actives largely listed as inhibitors. hit rate 1.2% among 410,000. AID 1159524; calls by dose curve; tested in HEK293T cells; further: read-out not given here; potency means the concentration at half of the fitted maximal effect; on the % scale 0 is the no-effect control and ±100 the full control effect; nearly all actives have a fitted effect of over 45% in size
Numbers without * were called inactive; ? = inconclusive; nt = not tested or not shown; ! = a repeat was not active; [ ] = another dose, or the depositor's remark.

SMILES	HCV inh	CHX counter	Marburg entry inh	Shiga toxin inh	LASV entry inh	FMDV antiviral
CCn1c(=NC(=O)CS(=O)(=O)c2ccc(F)cc2)sc2cccc(OC)c21	?	nt	?	nt	-36%	?
CC(C)C[C@H]1CNC(=S)N1CC1CCCN1C[C@H](Cc1ccccc1)N1C[C@H](Cc2ccc(O)cc2)N(CC2CCCCCC2)C1=S (some centres undefined)	6.3µM*	nt	nt	nt	nt	?
COc1ccc(CC(=O)O/N=C(\N)c2ccccn2)cc1	2%	64*	?	75*	15%[46.1 µM]	22%
CC(C)C(=O)Nc1ccc(C(=O)N/N=C/c2cc(Br)cc(Br)c2O)cc1	?	-1	?	20	?	-13%
O=C(COC(=O)/C=C/c1cccc(Br)c1)NC1CCCCCC1	15%	nt	nt	nt	nt	-18%
Cc1onc(-c2ccc(Cl)cc2Cl)c1-c1csc(N/N=C/c2ccccc2)n1	?	1	?	-1	?	-28%
Fc1cccc(Cl)c1CSc1nnnn1-c1ccc2c(c1)OCO2	-9%	-5	?	-19	?	nt
COc1ccc(-c2nc3cnc(N4CCN(C)CC4)nc3n(C3CC3)c2=O)cc1	nt	nt	nt	nt	nt	-16%
COc1ccc(COc2cc(-c3cccc(OC)c3)nc3ccc(NC(=O)C(C)C)cc23)cc1	?	-3	-22%	-5	-28%	0%
CC(=O)c1ccc(NC(=O)CSc2nccn2CCc2ccccc2)cc1	-2%	33*	-20%	88*	?	34%
CCOC(=O)c1sc(NC(=O)Nc2ccc(F)cc2)nc1C	?	93*	?	121*	?	-20%
CCCNS(=O)(=O)c1ccc(OCC(=O)N2CCN(Cc3ccc4c(c3)OCO4)CC2)cc1	?	7	2%	-12	?	-25%
O=C1c2ccccc2S(=O)(=O)N1Cc1nc2ccccc2s1	20%	-3	?	-23	1µM*	?
c1coc(CNc2c3c(nc4ncnn24)CCC3)c1	16%	-5	10%	-11	-1%	-18%
CC(=O)C(=Cc1ccc(Cl)cc1)C(=O)c1ccccc1	nt	nt	nt	nt	nt	28µM*
COc1ccc(-c2sc3ccc(N4CCOCC4)cc3c2-c2ccc(OC)c(F)c2)cc1	-8%	2	nt	-5	nt	-23%
COc1ccccc1CNc1ccc(N2CCCCC2)cc1	31%	24	5.2µM*	45	?	nt
Cc1ccc(-c2nnc(CCC(=O)NCc3csc(C)n3)o2)s1	-5%	8	nt	38	nt	9%
CCc1ccc(/C=C/c2c([N+](=O)[O-])c(=O)n(C)c(=O)n2C)cc1	?	12	nt	-3	nt	16µM*
c1ccc(C2=NNC(c3ccccn3)=NN2)nc1	7%	33*	nt	71*	nt	-22%
CCC(C)NCC(=O)Nc1cc(S(=O)(=O)N(CC)c2ccccc2)ccc1Cl (centres undefined)	?	3	21µM*	16	?	0%
O=C(C1CCCCN1S(=O)(=O)c1ccccc1)N1CCCCC1 (centres undefined)	?	-3	0%	5	7%	-9%
CCN1CCCC1CN(Cc1cc2ccc(C)c(C)c2[nH]c1=O)C(=O)Nc1ccccc1OC (centres undefined)	?	8	18µM*	25	-1%	2%
O=C(CNc1ccccc1)N/N=C/c1c(O)ccc2ccccc12	10µM*	14	nt	-4	nt	8%
COc1ccc2cc(CCNC(=O)c3cccs3)c(=O)[nH]c2c1	3%	48*	-23%	54*	?	50%
SMILES	HCV inh	CHX counter	Marburg entry inh	Shiga toxin inh	LASV entry inh	FMDV antiviral
Cc1cccc(NC(=O)c2ccc(-c3ccccc3[N+](=O)[O-])o2)c1	?	31*	14%[46.1 µM]	61*	nt	1%
O=C(c1ccc(COc2ccccc2Cl)o1)N1CCN(c2ccccc2)CC1	?	-3	nt	-13	nt	-16%
CSc1cccc(NC(=O)CCc2ccccc2)c1	-8%	18*	-15%[46.1 µM]	50*	18%	34%
COc1ccc(C=CC(=O)c2ccc(OC)c(OC)c2)cc1O	nt	nt	nt	nt	nt	-13%
CCOC(=O)Cc1c(C)nc2cc(-c3ccc(C(C)(C)C)cc3)[nH]n2c1=O	13µM*	10	?	2	2%	1%
CCN(C[C@H]1N[C@@](Cc2ccccc2)(C(=O)OC)[C@H]2C(=O)N(C)C(=O)[C@@H]12)C(=O)c1ccc(C(C)(C)C)cc1	-2%[8.37 µM]	nt	nt	nt	nt	-8%
COc1ccc(C(=O)NCCc2c[nH]c3ccccc23)cc1	-22%	45*	?	77*	?	15%
O=c1c2[nH]c3ccc(F)cc3c2nc2n1CCCS2	?	25*	-1%	54*	1%	1%
O=C(c1cc2ccccc2o1)N1CCCC1	-11%	13	nt	6	nt	33%
CN1CCC(=NNC(=O)C(=O)Nc2cccc(Br)c2)CC1	-13%	1	?	13	10%	12%
O=C(CNc1cccc(C(F)(F)F)c1)Nc1cccc(S(=O)(=O)N2CCCC2)c1	11µM*	nt	nt	nt	nt	-21%
[O-]/[N+](=C\c1cccc(Br)c1)c1ccccc1	-2%	44*	15%[46.1 µM]	82*	1%	17%
Cc1ccccc1CN1C(=O)c2ccccc2C1c1nnnn1-c1ccc2c(c1)OCCO2 (centres undefined)	nt	nt	nt	nt	nt	10%
O=C(Cn1cc(C(=O)C2CC2)c2ccccc21)NCc1ccc2c(c1)OCO2	?	1	6%	-10	13%	-1%
CCN(CC(=O)NCc1cccs1)C(=O)c1cccc(S(=O)(=O)Nc2cccc(C)c2)c1	-8%	nt	nt	nt	nt	63%
C(#Cc1ccccc1)CN1CCOCC1	19%	31*	18%[46.1 µM]	96*	nt	14%
Cc1cc(-c2[nH]nc3c2C(c2ccsc2)C(C#N)=C(N)O3)c(C)s1 (centres undefined)	?	-5	?	-8	-14%	-22%
COc1cccc(NC(=O)CCc2ccccc2)c1	-23%	nt	nt	nt	nt	46%
O=C(Nc1cccc2ncccc12)c1cc2ccccc2o1	-9%	-3	0%	-2	0%	-8%
OC1(c2cccc(C(F)(F)F)c2)CCN(c2ncnc3c2[nH]c2ccc(F)cc23)CC1	0.71µM*	5	4µM*	15	14µM*	?
COc1cccc(NC(=O)C(=O)N2CCOCC2)c1	-8%	41*	7%	50*	3%	89%
C=CCc1ccc(OCC(O)COCC)c(OC)c1 (centres undefined)	?	36*	-14%	127*	12%	42%
O=C(c1ccco1)N1CCCC(N2CCN(c3cccc(C(F)(F)F)c3)CC2)C1 (centres undefined)	22µM*	-1	-16%[46.1 µM]	-2	?	-26%
